As a reminder, the AC50 is the concentration giving half of the maximal activity seen.

Records with an inconclusive call do not appear. Calls of active or inactive are those of the source. How the source made its calls, unless noted: active means hit-call score of the fitted dose curve at least 0.9, where 1 is the maximum; inconclusive means response in the unintended direction; inactive means score below 0.9.

Results on nine compounds are retold here after PubChem BioAssay (EPA / NIEHS).

Test [1] is described as follows: Tanguay_ZF_120hpf_AXIS_legacy: (Legacy) Oregon State University Tanguay Lab 120 Hour Post-fertilization zebrafish Assay for Body Axis Malformation (AID 2283635). The method, boiled down:
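Embryos: 5D wild-type, pronase-dechorionated 4 hpf; static exposure 6–120 hpf, 28C, sealed, dark, 1 embryo/well, 0.64% DMSO. 120 hpf axis malformation scored present/absent; dead embryos excluded. Analysed as gain of signal vs DMSO.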

The nature of test [2]: Tanguay_ZF_120hpf_EYE_legacy: (Legacy) Oregon State University Tanguay Lab 120 Hour Post-fertilization zebrafish Assay for Eye Malformation (AID 2283636).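 Further: binary presence or absence of eye malformation scored by brightfield in 120 hpf larvae.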 The method, boiled down:
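Dechorionated Tropical 5D zebrafish embryos, one per well from 6 hpf, static exposure to 120 hpf at 28C, 0.64% DMSO. Eye malformation scored present/absent by brightfield; dead embryos not scored.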

The nature of test [3]: Tanguay_ZF_120hpf_SNOU_legacy: (Legacy) Oregon State University Tanguay Lab 120 Hour Post-fertilization zebrafish Assay for Snout Malformation (AID 2283637). In outline:
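Dechorionated tropical 5D wild-type zebrafish embryos exposed statically from 6 to 120 hpf at 28C, one per well, in 0.64% DMSO. Snout malformation scored as present/absent by brightfield at 120 hpf; dead embryos not scored.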

Test [4] is described as follows: Tanguay_ZF_120hpf_JAW_legacy: (Legacy) Oregon State University Tanguay Lab 120 Hour Post-fertilization zebrafish Assay for Jaw Malformation (AID 2283638). The method, boiled down:
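Binary jaw-malformation calls at 120 hpf by brightfield imaging; DMSO (0.64% v/v) = baseline. Embryos: 5D wild-type, pronase-dechorionated, one per well from 6 hpf, static exposure, 28C, sealed, dark.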

The nature of test [5]: Tanguay_ZF_120hpf_OTIC_legacy: (Legacy) Oregon State University Tanguay Lab 120 Hour Post-fertilization zebrafish Assay for Otic Vesicle Malformation (AID 2283639). The method, boiled down: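 Tropical 5D wild-type zebrafish embryos were exposed statically in sealed, foil-covered plates at 28C until 120 hpf, with 0.64% (vol/vol) DMSO final. Otic vesicle malformation was scored present/absent by brightfield microscopy, with DMSO as baseline.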

Test [6] can be described thus: Tanguay_ZF_120hpf_PE_legacy: (Legacy) Oregon State University Tanguay Lab 120 Hour Post-fertilization zebrafish Assay for Pericardial Edema (AID 2283640). In outline:
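Static waterborne exposure, 5D wild-type embryos, 28C, to 120 hpf; final DMSO 0.64% (vol/vol). Binary PE call at 120 hpf by brightfield; fitted upward vs DMSO baseline. 5uM trimethyltin chloride as positive control.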

Test [7] can be described thus: Tanguay_ZF_120hpf_BRAI_legacy: (Legacy) Oregon State University Tanguay Lab 120 Hour Post-fertilization zebrafish Assay for Brain Malformation (AID 2283641). The method, boiled down:
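Read-out: binary brain morphology call at 120 hpf (brightfield), fitted in gain-of-signal direction vs DMSO. Wild-type Tropical 5D embryos, static exposure, 28C, 0.64% DMSO final; 5uM trimethyltin chloride as positive control.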

The nature of test [8]: Tanguay_ZF_120hpf_SOMI_legacy: (Legacy) Oregon State University Tanguay Lab 120 Hour Post-fertilization zebrafish Assay for Somite Malformation (AID 2283647). In outline:
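Binary brightfield scoring of somite defects at 120 hpf in 5D wild-type larvae; one dechorionated embryo per well, static exposure from 6 hpf, 28C, sealed and dark. Final DMSO 0.64%; trimethyltin chloride 5uM positive control.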

A short description of test [9]: Tanguay_ZF_120hpf_PFIN_legacy: (Legacy) Oregon State University Tanguay Lab 120 Hour Post-fertilization zebrafish Assay for Pectoral Fin Malformation (AID 2283648).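 Further: each larva judged yes or no for fin defect by brightfield with dead larvae skipped.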 The method, boiled down: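 Dechorionated Tropical 5D wild-type zebrafish embryos, one per well, statically exposed from 6 to 120 hpf at 28C with 0.64% DMSO final. Pectoral fin malformation scored present/absent by brightfield at 120 hpf; not scored in dead embryos.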

Test [10] in a line: Tanguay_ZF_120hpf_CFIN_legacy: (Legacy) Oregon State University Tanguay Lab 120 Hour Post-fertilization zebrafish Assay for Caudal Fin Malformation (AID 2283649). In outline:
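Dechorionated 5D wild-type zebrafish, static exposure 6–120 hpf, 28C, sealed and dark, 0.64% v/v DMSO final. Binary fin-malformation call at 120 hpf, brightfield; gain of signal vs DMSO baseline.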

A short description of test [11]: Tanguay_ZF_120hpf_PIG_legacy: (Legacy) Oregon State University Tanguay Lab 120 Hour Post-fertilization zebrafish Assay for Pigmentation Malformation (AID 2283650). The method, boiled down: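 Dechorionated Tropical 5D wild-type embryos, one per well from 6 hpf, statically exposed at 28C in the dark until 120 hpf, 0.64% DMSO final. Pigmentation scored present/absent by brightfield microscopy; dead embryos not scored; fitted versus DMSO.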

Test [12] is described as follows: Tanguay_ZF_120hpf_CIRC_legacy: (Legacy) Oregon State University Tanguay Lab 120 Hour Post-fertilization zebrafish Assay for Circulatory Malformation (AID 2283651). The method, boiled down:
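Tropical 5D wild-type embryos, dechorionated with pronase at 4 hpf, were placed singly in wells at 6 hpf and exposed statically at 28C to 120 hpf (0.64% DMSO final). Circulatory malformation was scored present/absent by brightfield microscopy.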

Test [13] in a line: Tanguay_ZF_120hpf_SWIM_legacy: (Legacy) Oregon State University Tanguay Lab 120 Hour Post-fertilization zebrafish Assay for Swim Bladder Malformation (AID 2283654).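 Further: swim bladder malformation in each larva scored yes or no under brightfield.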 In outline:
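Dechorionated wild-type Tropical 5D zebrafish embryos, one per well from 6 hpf, were statically exposed at 28C until 120 hpf in 0.64% DMSO. Swim bladder malformation scored as present/absent by brightfield microscopy; not scored in dead larvae.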

The nature of test [14]: CCTE_Simmons_CellTiterGLO_HEK293T: Viability Assessment in CCTE's Assays for Thyroperoxidase (TPO) Inhibition, Simmons Lab (AID 2283665).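 On AC50: cells exposed to compound for 24 h before readout; actives reduce ATP signal below DMSO vehicle meaning cytotoxicity.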 The method, boiled down:
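HEK293T cells in DMEM with 1% FBS were dosed with 8 concentrations (5 nM–87.5 uM final, 0.5% DMSO) for 24 hr at 37C; ATP content was read by CellTiter-Glo luminescence, loss-of-signal versus DMSO, three biological replicates.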
(In ATP-based viability assays light output follows the ATP content of the culture.)

Test [15] can be described thus: Tanguay_ZF_120hpf_TRUN_legacy: (Legacy) Oregon State University Tanguay Lab 120 Hour Post-fertilization zebrafish Assay for Truncated Body (AID 2283655). In outline: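 Whole-embryo zebrafish screen: dechorionated 5D embryos, static exposure 6–120 hpf, 28C, sealed foil-covered plates, 0.64% DMSO. Binary truncation call; gain of signal versus DMSO baseline.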
Test [16] can be described thus: Tanguay_ZF_120hpf_NC_legacy: (Legacy) Oregon State University Tanguay Lab 120 Hour Post-fertilization zebrafish Assay for Notochord and Tail Malformation (AID 2283656). The method, boiled down: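 Dechorionated 5D zebrafish, 1/well from 6 hpf; static exposure to 120 hpf, 28C, sealed, dark; final DMSO 0.64% v/v. NC scored binary (present/absent); dead embryos not scored. Fit vs DMSO baseline, gain direction.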

Read-out in test [17]: kallikrein-3 (KLK3), KLK3 (gene 354)
As to the kind of experiment: LTEA_HepaRG_KLK3: Life Technologies and Expression Analysis (LTEA) Assay for kallikrein-3 (KLK3) using HepaRG (AID 2283652; active means hit-call score of the fitted dose curve at least 0.9, where 1 is the maximum; inactive means score below 0.9). Particulars: mRNA level, 48 h; actives raise or lower the signal. In outline: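 Differentiated human HepaRG cells in serum-free induction medium exposed 48 h in duplicate, eight-point half-log series from 100 uM in 0.5% DMSO. KLK3 mRNA by qRT-PCR, normalised to ACTB, GAPDH, POLR2A; bidirectional fit versus DMSO.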

Read-out in test [18]: solute carrier (SLC22A6), SLC22A6 (gene 9356)
Briefly: LTEA_HepaRG_SLC22A6: Life Technologies and Expression Analysis (LTEA) Assay for solute carrier (SLC22A6) using HepaRG (AID 2283653; active means hit-call score of the fitted dose curve at least 0.9, where 1 is the maximum; inactive means score below 0.9). Particulars: mRNA level, 48 h; actives raise or lower the signal. In outline:
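HepaRG, human liver line; 48 h chemical exposure; 8-pt half-log series from 100 uM in 0.5% DMSO, duplicate wells. Readout: TaqMan qRT-PCR of SLC22A6 mRNA, housekeeping-normalised; bidirectional curve fit vs DMSO baseline.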

Read-out in test [19]: solute carrier (SLC10A1), SLC10A1 (gene 6554)
Briefly: LTEA_HepaRG_SLC10A1: Life Technologies and Expression Analysis (LTEA) Assay for solute carrier (SLC10A1) using HepaRG (AID 2283657; active means hit-call score of the fitted dose curve at least 0.9, where 1 is the maximum; inactive means score below 0.9). The settings on record: mRNA level, 48 h; actives raise or lower the signal. In outline: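 HepaRG cells (single lot) exposed 48 h in serum-free induction medium, 8-point half-log series from 100 uM top in 0.5% DMSO, duplicate. SLC10A1 mRNA by qRT-PCR normalised to ACTB, GAPDH, POLR2A; bidirectional fit versus DMSO.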

Read-out in test [20]: matrix metalloproteinase-1 (MMP1), MMP1 (gene 4312)
Briefly: LTEA_HepaRG_MMP1: Life Technologies and Expression Analysis (LTEA) Assay for matrix metalloproteinase-1 (MMP1) using HepaRG (AID 2283658; active means hit-call score of the fitted dose curve at least 0.9, where 1 is the maximum; inactive means score below 0.9). Particulars: mRNA level, 48 h; actives raise or lower the signal. In outline: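 MMP1 transcript read by TaqMan qRT-PCR (Fluidigm array) after 48 h chemical exposure of HepaRG cells in serum-free induction medium. Eight-point half-log series, top 100 uM, 0.5% DMSO vehicle. Bidirectional curve fit against DMSO baseline.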

In the case of `CC(C)(O)c1coc(S(=O)(=O)NC(=O)Nc2c3c(cc4c2CCC4)CCC3)c1`, the call in test [1], in [2], in [3], in test [4], in test [5] and in [6] was inactive. The result in test [7], in [8], in test [9], in [10], in test [11] and in [12] was inactive. The compound was called inactive in [13]. Moreover, the AC50 in [14] is 22.4 µM (active).

Take `CC/C(=C\C(=N/O)C(N)=O)C(C)[N+](=O)[O-]` (centres undefined): the outcome in test [1], in test [2], in test [3], in test [4], in [5] and in test [7] was inactive. The result in test [8], in [9], in test [10], in test [11], in test [12] and in test [13] was inactive. Further, the compound was called inactive in test [15], in [16] and in test [14].

As for `CC[C@H]1OC(=O)[C@H](C)[C@@H](O[C@H]2C[C@@](C)(OC)[C@@H](O)[C@H](C)O2)[C@H](C)[C@@H](O[C@@H]2O[C@H](C)C[C@H](N(C)C)[C@H]2O)[C@](C)(O)C[C@@H](C)C(=O)[C@H](C)[C@@H](O)[C@]1(C)O`, the compound was called inactive in [1], in test [2], in test [3], in [4], in [5] and in test [7]. The compound was classed as inactive in test [8], in test [9], in test [10], in test [11], in test [12] and in test [16].

As to `Cn1c(=O)cc(Oc2ccc(F)cc2F)c2cnc(NCC(C)(C)O)nc21`, the outcome in test [1], in [2], in test [3], in [4], in test [5] and in [7] was inactive. The result in test [8], in test [9], in [10], in test [11], in test [12] and in [13] was inactive. Further, the call in test [15] and in test [16] was inactive.

As to `Nc1nc2ncc(CNc3ccc(C(=O)N[C@@H](CCC(=O)O)C(=O)O)cc3)nc2c(=O)[nH]1`, the outcome in test [1], in [2], in test [3], in [4], in test [5] and in [6] was inactive. Also, the compound was called inactive in [10], in [11], in [12], in test [13] and in [14].

For the compound `Cc1[nH]cnc1C[C@H]1CCc2c(C)c3ccccc3n2C1=O`, the compound was classed as inactive in test [1], in test [2], in test [3], in test [4], in test [7] and in [8]. Also, the outcome in [9], in test [10], in test [11], in test [12], in test [13] and in test [16] was inactive.

Turning to `O=c1[nH]c2ccc(S(=O)CCN3CCC(Cc4ccc(F)cc4)CC3)cc2o1` (centres undefined), the outcome in [1], in [2], in test [3], in [4], in test [5] and in [6] was inactive. For the same compound, the compound was called inactive in [7], in test [8], in test [9], in test [10], in [11] and in test [12].

With `COCCOc1cc2cc(C(=O)NC3CCN(C(C)C)CC3)n(CC(=O)Nc3ccc(Cl)cn3)c2cn1`, the compound was classed as inactive in [1], in test [2], in test [3], in test [4], in test [5] and in test [7]. In addition, the outcome in test [8], in [9], in test [10], in test [11], in test [12] and in test [13] was inactive.

Take `C=CC(=C)CCC=C(C)C`: the result in [1], in [2], in test [3], in [4], in test [5] and in test [7] was inactive. Besides, the outcome in test [8], in test [10], in [11], in [12], in test [17] and in test [18] was inactive. In addition, the result in test [13], in test [16], in test [19], in [20] and in [14] was inactive.
